Rows were chosen to be rich in hits. Some 3.8% of all compounds tested hit in one or more screens of this group.
MBNL1-CUG inh – inhibitors of human MBNL1 binding to CUG repeat RNA. Q9NR56. TR-FRET MBNL1-His/biotin-(CUG)12 binding, 665/545 ratio. Potency, µM (highest dose often 57.5 µM), hits mostly inhibitors. hit rate 0.036% among 280,000; active means well fitted inhibition curve with a large enough effect in the signal ratio, with a control signal flat, not every such curve was filed as active; inconclusive means small, poorly fitted or top-dose-only effect, or effect the other way, or a change in a side signal; inactive means no such curve, though single readings can be large or run the other way; the % refers to the signal ratio
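TR-FRET between His-tagged MBNL1 and biotin-(CUG)12 RNA, detected with Tb anti-His antibody (0.055 ng/ul) and streptavidin-XL665 (5 nM), 60 min at room temperature. Compounds titrated 92 nM to 58 uM; 665/545 nm ratio normalized to buffer and complex controls.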
PLK1 PBD inh – blocks phosphopeptide binding to human PLK1 polo-box domain | P53350 | Plk1 PBD binding of FITC phosphopeptide, fluorescence polarization | Potency, µM, hits mostly inhibitors | hit rate 2.8% among 360,000 | AID 720504; further: series mostly up to about 57 µM; nearly all actives have a fitted effect of over 65% in size
VDR inh – inhibitors of human vitamin D receptor | P11473 | VDR-SRC2-3 peptide fluorescence polarization, 2 h | Potency, µM, most hits filed as inhibitors | hit rate 0.93% among 400,000 | AID 504847
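Measured by FP: displacement of SRC2-3 coactivator peptide from VDR by library compounds, following a two-hour ambient incubation.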
KCNH2 3.1 block – KCNH2 3.1 (human) potassium channel inhibition | U2OS KCNH2 3.1, thallium flux FluxOr; stronger effect = lower value | AID 720553 | activity change, % (tested at about 1.8 µM) | hit rate 0.95% among 340,000;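 active means maximum activity change below -70%; inconclusive means maximum activity change from -70% to -50%; inactive means maximum activity change above -50%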;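 further: thallium influx rate constant from kinetic fluorescence after stimulation buffer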
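Channel expression came from 3.1 mutant virus (1.77 x 10^8 /mL) applied to suspended U2OS cells for 4 h. Flux was tracked with FluxOr dye plus Red40 quencher, and kinetic rate constants normalized to controls.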
CBFb RUNX1 block – blocks binding between human CBF-beta and RUNX1; AlphaScreen CBFb-His/RUNX1-biotin binding, biochemical; Potency, µM (titrated, usually from 59.8 µM), actives largely listed as inhibitors; AID 1477; Q01196+Q13951; 230,000 tested, under 10 active
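AlphaScreen proximity signal reports loss of binding between His-tagged CBF-beta and biotin-labelled RUNX1, each at 30 nM. Proteins are pre-associated for 20 minutes, compounds added for 15 minutes, then beads for 90 minutes, all at ambient temperature.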
hERG WT inh – blocks the wildtype human KCNH2 potassium channel; Q12809; U2OS, BacMam KCNH2, thallium flux FluxOr; stronger effect = lower value; activity change, % at 1.84 µM; hit rate 0.37% among 340,000; AID 720551;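 active means maximum activity change below -70%; inconclusive means maximum activity change between -70% and -50%; inactive means maximum activity change above -50%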
Target sequence (Q12809 whole entry, looked up): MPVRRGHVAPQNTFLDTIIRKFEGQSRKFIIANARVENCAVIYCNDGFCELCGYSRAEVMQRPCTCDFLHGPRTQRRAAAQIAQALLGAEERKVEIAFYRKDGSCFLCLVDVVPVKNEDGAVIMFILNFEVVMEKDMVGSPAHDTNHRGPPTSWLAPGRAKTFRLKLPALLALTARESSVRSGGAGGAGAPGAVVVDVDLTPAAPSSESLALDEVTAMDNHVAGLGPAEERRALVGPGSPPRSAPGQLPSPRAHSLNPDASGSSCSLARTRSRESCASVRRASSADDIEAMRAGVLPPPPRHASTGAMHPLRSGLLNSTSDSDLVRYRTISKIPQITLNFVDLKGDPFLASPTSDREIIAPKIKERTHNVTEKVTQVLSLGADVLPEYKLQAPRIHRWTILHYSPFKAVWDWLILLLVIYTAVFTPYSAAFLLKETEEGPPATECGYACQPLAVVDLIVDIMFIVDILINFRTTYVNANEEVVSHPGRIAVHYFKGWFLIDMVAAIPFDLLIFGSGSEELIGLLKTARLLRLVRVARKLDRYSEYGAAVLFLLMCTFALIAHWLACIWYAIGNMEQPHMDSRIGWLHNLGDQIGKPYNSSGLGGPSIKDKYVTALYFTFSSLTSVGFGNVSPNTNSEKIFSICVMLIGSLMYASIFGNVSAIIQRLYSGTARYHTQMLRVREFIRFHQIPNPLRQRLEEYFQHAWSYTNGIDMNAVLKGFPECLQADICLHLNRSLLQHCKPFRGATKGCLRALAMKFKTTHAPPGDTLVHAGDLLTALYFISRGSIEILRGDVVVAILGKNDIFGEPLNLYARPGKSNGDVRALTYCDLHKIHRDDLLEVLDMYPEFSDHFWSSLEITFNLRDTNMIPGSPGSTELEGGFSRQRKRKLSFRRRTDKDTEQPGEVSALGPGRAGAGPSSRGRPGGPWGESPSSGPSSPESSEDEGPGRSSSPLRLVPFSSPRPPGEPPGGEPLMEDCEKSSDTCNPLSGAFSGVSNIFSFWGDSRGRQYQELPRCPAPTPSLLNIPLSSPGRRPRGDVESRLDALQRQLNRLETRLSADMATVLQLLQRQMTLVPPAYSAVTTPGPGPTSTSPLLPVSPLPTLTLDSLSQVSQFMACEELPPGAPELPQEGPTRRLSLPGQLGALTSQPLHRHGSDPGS
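U2OS cells were transduced with wild-type KCNH2 virus (2.03 x 10^8 / mL) for 4 h at room temperature, then cultured overnight at 37 C. Thallium flux was read with FluxOr dye. Rate constants were normalized to DMSO controls.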
Numbers stand for hits; - = inactive; ? = inconclusive; . = no result shown; [ ] = another dose, or the depositor's remark. Unless noted, the call rests on the fitted dose curve; in most records, active means well fitted curve in the direction sought with a large enough effect; inconclusive means small, poorly fitted or top-dose-only effect, or another doubt; inactive means no such curve, though single readings can be large; an effect the other way counts as inactive or inconclusive.

SMILES	MBNL1-CUG inh	PLK1 PBD inh	VDR inh	KCNH2 3.1 block	CBFb RUNX1 block	hERG WT inh
Cc1ccccc1NCc1ccc(O)c2ncccc12	-	3µM	?	-	?	-
O=[N+]([O-])c1cccnc1Oc1cc(Cl)c(Cl)cc1Cl	.	17µM	.	-	.	-
CC(/C=C1\SC(=Nc2cccnc2)NC1=O)=C\c1ccccc1	.	27µM	-	-	-	-
CC1CCCC(NC(=O)COC(=O)c2ccc(N(C)C)cc2)C1C (stereo unspecified)	-	-	-	-	-	-
COc1cc2ncc(C(=O)c3ccc(C)cc3)c(N3CCCCC3)c2cc1OC	.	.	-	.	.	.
Cc1ccc(OC(=O)c2ccc3nc(C)sc3c2)cc1	-	19µM	?	-	-	-
Cc1csc(SCC(=O)c2c(N)n(CC(C)C)c(=O)n(C)c2=O)n1	-	-	-	-	-	-325
Cc1nn(-c2ccccc2)c(Cl)c1/C=N/Nc1ccc(Cl)c(C(=O)O)c1	-	?	-	-	-	-
CC(=O)N(C(C)=O)c1ncnc2c1c(-c1ccc(Cl)cc1)nn2C(C)(C)C	-	-	50µM	-	-	-
O=C(O)c1csc(-c2ccccc2)n1	-	-	-	-	-	-
C#CCN(C[C@@H]1[C@@H](OC(=O)NCc2ccco2)[C@@H](OC(=O)NCc2ccco2)CN(C(=O)OC(C)C)N1C(=O)OC(C)C)S(=O)(=O)c1ccc(C)cc1	.	?	.	-	.	-
CCOc1ccc2c(c1)c(=O)c(C(=O)c1ccccc1)cn2Cc1ccccc1	.	.	-	.	.	.
CCCCn1c(C)cc2c(c1=O)C1O[C@](c3ccc(OC)cc3)(Cc3cc(OC)c(OC)cc31)O2	-[11.5 µM]	.	.	.	.	.
COc1ccc(N2CCN(C(=O)c3cc4c(=O)oc5ccc(C)cc5c4s3)CC2)cc1	.	.	-	.	.	.
O=C(CSc1nc2c(c(=O)[nH]1)CCC2)Nc1ccccc1F	.	.	-	.	.	.
Cc1cccc[n+]1CC(=O)c1ccc2c(c1)OCCO2	-	26.7µM	-	-	-	-
CN(C(=O)c1ccc2c(c1)N(Cc1ccccc1F)C(=O)c1ccccc1S2(=O)=O)C1CCCCC1	.	.	-	.	.	.
O=C(NC1CCCC1)C(c1ccccn1)N(C(=O)c1csnn1)C1CC1 (stereo unspecified)	-	-	-	-	-	-
Nc1ccc(Oc2ccc([N+](=O)[O-])cc2[N+](=O)[O-])cc1	?	-	-	-	-	-
C#CC(C)OC(=O)Nc1cccc(Cl)c1 (stereo unspecified)	.	.	-	.	-	.
O=c1c2cccnc2n(-c2ccccc2)n1Cc1c(Cl)cccc1Cl	-	-	-	-	-	-
CCN(CC)c1ccc(NC(=O)CSc2nnc3nc(C)cc(C)n23)cc1	-	16.8µM	-	-	-	-
O=C(CSc1nc2c(oc3ccccc32)c(=O)n1-c1ccccc1)Nc1ccccc1F	.	.	-	.	.	.
Cn1cnc([N+](=O)[O-])c1S(=O)(=O)c1ccc(Cl)cc1	?	?	50.1µM	-	-	-
CCCCCCCN1C2=NCCCN2c2ccccc21	-	-	-	-80	-	-
SMILES	MBNL1-CUG inh	PLK1 PBD inh	VDR inh	KCNH2 3.1 block	CBFb RUNX1 block	hERG WT inh
COc1ccc2c(c1)C=C(C(=O)OCc1cccnc1)CO2	?	27µM	-	-	-	-
CN(C1CCCCC1)S(=O)(=O)c1cccc(C(=O)OCC(=O)NC2CCCc3ccccc32)c1 (stereo unspecified)	-	-	-	-92	-	-
O=C(CSc1nc2c([nH]c3ccccc32)c(=O)n1-c1cccc(Cl)c1)c1ccccc1	.	.	-	.	.	.
CC12CCC(C/C1=N\N=C1\NC(=O)/C(=C\c3ccc(Cl)cc3)S1)C2(C)C (stereo unspecified)	-	23.8µM	?	-	-	-
O=C(NCCc1ccccc1)C(c1ccccc1F)N(C(=O)c1csnn1)C1CC1 (stereo unspecified)	-	-	-	-86	.	-
COc1cccc(COc2ccc3ccc(=O)oc3c2)c1	-	-	-	-74	.	-
COc1ccc(O)c(C(c2c(C)[nH][nH]c2=O)c2c(C)[nH][nH]c2=O)c1	-	7.5µM	-	-	-	-
CC1=NN(c2ccccc2)C(=O)/C1=C\c1cn(CCC#N)nc1-c1ccc(Cl)cc1	-	-	?	-	-	-
CCC(=O)NC(c1ccc(Cl)cc1Cl)c1ccc2cccnc2c1O (stereo unspecified)	-	-	-	-	.	-
COc1ccc(C(=O)COC(=O)CNC(=O)c2ccc(C)s2)c(OC)c1	.	-	-	-	.	-
CN(C)c1ccc(N=Cc2nc(-c3ccccc3)oc2OC(=O)c2cccc(Br)c2)cc1	-	-	?	-	-	-
COc1cccc(NC(=S)/C(=C(\[O-])c2ccc([N+](=O)[O-])cc2)[n+]2ccccc2)c1	?	7.52µM	?	-	-	-
CNC(=O)C(=O)NCCN1CCN(C(=O)c2ccc([N+](=O)[O-])cc2)CC1	?	-	-	-	-	-
O=C(Cc1ccccc1)NCC(=O)Nc1cc(Cl)ccc1Cl	-	27µM	?	-	.	-
O=C(NCc1cccc(F)c1)c1ccc(NC(=O)c2nsc3ccccc23)cc1	.	.	-	.	.	.
COc1ccc(/C=C/C(=O)Nc2ccc(Cl)c(Cl)c2)cc1OC	.	.	-	.	.	.
O=C1Nc2ccccc2Oc2cc(Oc3ccccc3)ccc21	.	.	-	.	.	.
CC(C)=C(NC(=O)c1ccccc1)C(=O)NCc1ccccc1	-	-	-	-118	-	-
COc1ccc(C2NN=C(c3ccc(C)cc3)S2)cc1OC (stereo unspecified)	-	23.8µM	-	-	-	-
CCCCCOC(=O)c1[nH]c2c(c1C)C(=O)C(C(=O)OC)C(C)C2 (stereo unspecified)	-	3µM	?	-	-	-
Cc1cccc(C(=O)N(Cc2ccccc2F)C2CCS(=O)(=O)C2)c1 (stereo unspecified)	.	.	-	.	.	.
CC12CCC(c3c1nc1ccccc1[n+]3[O-])C2(C)C (stereo unspecified)	-	18.9µM	70.8µM	-	-	-
O=C(/C=C/c1ccccc1O)c1ccc(Cl)cc1	-	-	35.5µM	-	-	-
COc1ccc(-n2c(Cc3ccccc3)nnc2SCc2ccc([N+](=O)[O-])cc2)cc1	?	27µM	-	-	-	-
COc1ccc(N=C2NC(=O)/C(=C\C=C\c3ccco3)S2)cc1	-	21µM	-	-	?	-
SMILES	MBNL1-CUG inh	PLK1 PBD inh	VDR inh	KCNH2 3.1 block	CBFb RUNX1 block	hERG WT inh
O=C(CCc1ccc(S(=O)(=O)N2CCOCC2)cc1)N/N=C/c1ccc(F)cc1F	-	-	-	-	-	-
CCOC(=O)Oc1ccc(/C=C2\N=C(C)OC2=O)cc1	-	-	20µM	-	.	-
CCOC(=O)c1ccc(N2C(=O)c3n[nH]c(-c4ccco4)c3C2c2cccc(O)c2)cc1 (stereo unspecified)	.	.	-	.	.	.
COc1cc(/C=C2\C(=O)N(c3ccccc3)N=C2C)ccc1Oc1ccc([N+](=O)[O-])cc1[N+](=O)[O-]	.	3.77µM	?	-	?	-
CCc1ccc(/C=C(/C#N)c2nc(-c3ccc(C)cc3)cs2)cc1	.	.	-	.	.	.
Cc1ccccc1OCC(=O)Nc1ccc(S(=O)(=O)N(Cc2ccccc2)c2ccccc2)cc1	.	.	-	.	.	.
Cc1cc(C)c(S(=O)(=O)Nc2cccc(-c3cn4ccccc4n3)c2)c(C)c1	.	.	-	.	.	.
O=C(Cn1ncc2c([nH]c3ccccc32)c1=O)N1CCN(c2ccccc2F)CC1	-	27µM	-	-	.	-
CC1(C)CC(=O)C(C(C2=C(O)CC(C)(C)CC2=O)c2cccc(O)c2)C(=O)C1 (stereo unspecified)	-	?	-	-	-	-
CCOc1ccccc1Oc1cn[nH]c1-c1ccc(OCC(=O)NN)cc1O	-	-	-	-	.	-

Screens as filed in PubChem BioAssay.
